# Experimental data taken from article PMC4336329 (PLoS ONE, 2015).
# In all, about 310,000 compounds went through this assay and about 14,000 (4.5%) showed an effect of 50% or more. Effects have a minus sign here. The entries come from a sample that favours strong results as a whole.
# Biological target: human ether-à-go-go-related gene (hERG) potassium channel (human, UniProt Q12809)
# Assay: primary screen, population patch clamp on CHO cells stably expressing hERG; higher = less effect of the substance
# 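Also: peak tail current of the secondary pulse compared with the same well before compound.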
# human ether-à-go-go-related gene (hERG) potassium channel, sequence (Q12809 whole entry, looked up): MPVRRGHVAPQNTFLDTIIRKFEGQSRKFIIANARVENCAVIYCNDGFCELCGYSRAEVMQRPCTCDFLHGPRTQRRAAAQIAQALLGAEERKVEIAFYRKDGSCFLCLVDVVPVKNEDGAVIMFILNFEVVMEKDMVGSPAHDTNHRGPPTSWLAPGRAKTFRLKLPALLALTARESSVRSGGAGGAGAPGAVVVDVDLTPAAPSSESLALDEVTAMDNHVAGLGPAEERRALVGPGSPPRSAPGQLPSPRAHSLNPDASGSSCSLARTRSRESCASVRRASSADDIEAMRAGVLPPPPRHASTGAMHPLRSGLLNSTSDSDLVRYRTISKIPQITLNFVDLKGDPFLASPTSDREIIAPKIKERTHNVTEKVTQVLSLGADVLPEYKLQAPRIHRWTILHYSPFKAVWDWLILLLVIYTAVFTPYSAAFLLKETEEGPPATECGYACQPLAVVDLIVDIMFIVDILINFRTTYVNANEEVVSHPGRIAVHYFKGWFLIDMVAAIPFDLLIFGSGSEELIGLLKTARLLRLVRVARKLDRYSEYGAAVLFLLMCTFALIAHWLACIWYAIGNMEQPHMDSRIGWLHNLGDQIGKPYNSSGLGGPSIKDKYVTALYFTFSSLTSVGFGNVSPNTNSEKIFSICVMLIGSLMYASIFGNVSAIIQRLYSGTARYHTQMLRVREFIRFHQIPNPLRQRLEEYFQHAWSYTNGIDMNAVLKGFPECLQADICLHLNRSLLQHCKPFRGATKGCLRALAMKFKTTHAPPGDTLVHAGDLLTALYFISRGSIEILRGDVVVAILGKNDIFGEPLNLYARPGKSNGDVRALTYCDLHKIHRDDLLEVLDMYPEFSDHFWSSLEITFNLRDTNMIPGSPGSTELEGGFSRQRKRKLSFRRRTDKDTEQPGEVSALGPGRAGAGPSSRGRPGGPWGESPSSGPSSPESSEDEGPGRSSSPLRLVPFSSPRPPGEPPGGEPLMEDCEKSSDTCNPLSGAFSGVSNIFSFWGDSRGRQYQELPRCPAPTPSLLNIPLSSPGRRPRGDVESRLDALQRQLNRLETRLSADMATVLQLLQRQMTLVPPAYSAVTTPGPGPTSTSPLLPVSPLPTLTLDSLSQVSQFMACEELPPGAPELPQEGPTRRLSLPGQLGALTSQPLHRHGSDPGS
row,SMILES,"hERG current change (%, negative = inhibition) at 10uM [%]"
1,CCOC(=O)C(CC(=O)Nc1nc(C(C)=O)c(C)s1)C(C)c1ccccc1 (stereo not shown),2.61
2,CCN(CC)C(=O)c1ccc(C)c(Br)c1,-0.776
3,CCOCCCNC(=O)C1CCN(Cc2cccc(OCc3ccccc3)c2)CC1.O=C(O)C(=O)O,-14.1
4,C/C(=N\OC(=O)Nc1ccccc1)c1ccc(C)cc1,-15.9
5,Cl.Clc1ccc(CN2C3=NCCCN3c3ccccc32)cc1,-75.1
6,CCCCC1(c2ccc(F)cc2)NC(=O)N(CC(=O)N2CCN(C(=O)c3ccco3)CC2)C1=O (stereo not shown),-52.6
7,COc1ccc(-c2nc3cc(C)ccn3c2NCC2CCCO2)cc1OC.Cl (stereo not shown),-71.2
8,Cc1occc1C(=O)Nc1ccc(Br)cc1F,2.03
9,CCCCc1ccc(N=N/C(C(=O)Nc2cc(OC)c(NC(C)=O)cc2OC)=C(/C)O)cc1,14.2
10,CN(C)C(=O)/C(=C/c1ccc(-c2cccc([N+](=O)[O-])c2)o1)NC(=O)c1ccccc1,-21.3
11,Cc1ccc(C(=O)NC(C)CCc2ccccc2)cc1[N+](=O)[O-] (stereo not shown),-13.9
12,Cc1ccc(S(=O)(=O)N2CCN(C(=O)c3cccc(-n4cccc4)c3)CC2)cc1,-51.3
13,CC(C)(C)Nc1nc(-c2ccccn2)nc2ccccc12,-69.8
14,CC(C)(C)N(Cc1cc2ccccc2[nH]c1=O)C(=O)C1CCCCC1,-11.9
15,CCN(CC)S(=O)(=O)c1ccc(/C=C/C(=O)OCC#N)cc1,-12.4
16,CC[N+](CC)(CC#CCO)CC#Cc1ccccc1.[Br-],33.7
17,CCOCCCNC(=O)C(c1ccc(Cl)cc1)N1CCN(C(=O)c2ccco2)CC1 (stereo not shown),-0.366
18,COc1ccccc1-n1c(C)nnc1SCC(=O)NCc1ccccc1,11.5
19,CC1(C)CC(=O)C2=C(C1)NC(=O)CC2c1ccc(N(CCC#N)CCC#N)cc1 (stereo not shown),17.3
20,COc1cccc(C(=O)Nc2cc(NC(=O)c3ccco3)ccc2OC)c1,-5.19
21,COc1ccccc1NC(=O)C(C)NS(=O)(=O)c1ccc(Cl)cc1 (stereo not shown),-0.716
22,Cc1ccc(C(=O)c2sc3c(c2N)c(=O)[nH]c(=O)n3CCc2ccccc2)cc1,12.2

row,SMILES,"hERG current change (%, negative = inhibition) at 10uM [%]"
1,CCOC(=O)C1CCCN(Cc2ccc(OCC)cc2)C1 (stereo not shown),-42.9
2,CC1SCC(NC(=O)c2ccc(Cl)cc2)CS1 (stereo not shown),-0.992
3,CC(C)(C)c1ccc(C(=O)Nc2cccc3c(=O)[nH][nH]c(=O)c23)cc1,-9.65
4,COc1ccc(CN(C)C(C)C(=O)Nc2ccc(S(=O)(=O)N3CCCCC3)cc2)cc1F (stereo not shown),-19.7
5,CCCCCn1c(SC(C)C(C)=O)nc2c1c(=O)[nH]c(=O)n2C (stereo not shown),-92.5
6,Cc1cccc(C)c1OCC(O)CN1CCN(c2ccccc2)CC1.Cl (stereo not shown),-53.1
7,Cc1c(Cl)cccc1NC(=O)CSc1sc2c(O)cc(=O)[nH]c2c1C#N,-2.45
8,CC(=O)Nc1cccc(C(=O)Nc2ccc(S(=O)(=O)N3CCCCC3)cc2)c1,-10.3
9,CC(=O)Nc1ccc(NC(=O)c2cc(S(=O)(=O)N3CCCCC3)ccc2C)cc1,5.45
10,CCOC(=O)c1nn(-c2ccc(C)cc2)c(=O)cc1OCC(=O)N1CCN(c2ccccc2)CC1,-51.9
11,CC(C)c1cc(CN2CCN(C3CCCC3)C(CCO)C2)[nH]n1 (stereo not shown),-5.93
12,CC(=O)c1ccc(NC(=S)N2CCCC(CO)C2)cc1 (stereo not shown),5.17
13,CCC(Sc1ccc2nnc(-c3ccc(F)cc3)n2n1)C(=O)OC (stereo not shown),-48.3
14,O=C(Nc1ccccc1N1CCN(C(=O)c2ccc(Cl)cc2)CC1)c1ccc2c(c1)OCO2,-46.8
15,Cc1ccccc1NC(=O)/C(=C\c1cccs1)NC(=O)c1ccco1,-7.17
16,CC(C)C(=O)N1CCN(c2ccccc2NC(=O)c2ccc([N+](=O)[O-])o2)CC1,-63
17,CCN1CCc2nc(NC(=O)c3cc(F)c(F)cc3Cl)sc2C1,-34.2
18,Cc1ccc(Cn2nnnc2CN2CCC(NC(=O)c3ccc(Br)cc3)CC2)cc1,-44.7
19,Cc1ccc(C(=O)NC(=S)NCc2cccnc2)cc1,-7.52
20,COc1ccc(C(=O)Nc2ccc3c(c2)nc(CN2CCN(C(C)=O)CC2)n3C)cc1,-0.777
21,CCOc1ccccc1NS(=O)(=O)c1ccc2c(c1)NC(=O)CCS2,-46
22,Br.CCCCCCCCCn1c2c(c(=N)c3c1CCC3)CCC2,-74.1

row,SMILES,"hERG current change (%, negative = inhibition) at 10uM [%]"
1,O=C(O)C1(NS(=O)(=O)c2ccc(F)c(Cl)c2)CCCCC1,7.65
2,Cl.O=C(CN1CCCC1)Nc1cccc(Cl)c1,-3.66
3,c1coc(-c2nc3ccccc3nc2-c2ccco2)c1,-4.79
4,CCNC(=O)c1cc2c(=O)n3cccc(C)c3nc2n(Cc2ccc(C)cc2)c1=N,-88
5,CC(=O)N1c2ccc(S(=O)(=O)N3CCC(C(=O)NC4CCC(C)CC4)CC3)cc2CC1C (stereo not shown),17.3
6,CCOC(=O)C1(CCOC)CCN(Cc2ccncc2)CC1,8.26
7,COc1ccccc1CNC(=O)CNC(=O)[C@@H]1Cc2ccccc2CN1,1.14
8,CC(C)CCOc1ccc(NC(=O)C2OC3OC(C)(C)OC3C3OC(C)(C)OC23)cc1 (stereo not shown),20.5
9,CCc1ccc(NC(=O)c2cc(-c3ccc(OC)cc3)on2)cc1,-0.467
10,CCc1cc2c(NCCN3CCCCC3)ncnc2s1.Cl,-71.9
11,Cc1c(NC(=O)c2cnn3cccnc23)c(=O)n(-c2ccccc2)n1C,4.45
12,CCC1=NN(C(=O)Cc2ccc([N+](=O)[O-])cc2)C(O)(c2ccncc2)C1 (stereo not shown),-11.9
13,COc1ccc(OCC(=O)N/N=C(\C)CC(=O)Nc2ccc(OC)cc2[N+](=O)[O-])cc1,-93.8
14,COc1ccc(OCC(O)Cn2c(Nc3ccccc3)nc3c2c(=O)n(C)c(=O)n3C)cc1 (stereo not shown),2.94
15,CCOc1ccc(NC(=O)C2CC(=O)OC2c2ccccc2)cc1 (stereo not shown),6.5
16,O=C(CN1C(=O)NC2(CCc3ccccc32)C1=O)NCc1ccccc1Cl (stereo not shown),7.01
17,O=C(Cn1nnc(-c2ccccc2)n1)N1CCN(S(=O)(=O)c2ccc(Cl)cc2)CC1,3.96
18,C=CC(=O)N1c2ccccc2Sc2ccc(NC(=O)OCC)cc21,0.408
19,O=C(c1ccco1)N1CCN(c2ncnc3c2cnn3-c2ccccc2)CC1,-64.5
20,CCOc1ccc(CN2CCN(Cc3cn(CC)nc3C)CC2CCO)cc1 (stereo not shown),-62
21,O=C(N/N=C\c1ccc(-c2ccc([N+](=O)[O-])cc2)o1)C1COc2ccccc2O1 (stereo not shown),-7.36
22,Cc1cccc(N2CCN(C(=O)c3c(C)nn(Cc4ccccc4Cl)c3C)CC2)c1C,-0.851

row,SMILES,"hERG current change (%, negative = inhibition) at 10uM [%]"
1,Cc1ccc(C(C)C)c(OCc2nnc(SCC(=O)Nc3ncc(C)s3)n2C)c1,-4.11
2,COCCN1CCC(CNCc2cn(-c3cc(C)ccc3C)nc2-c2ccccc2)C1 (stereo not shown),-18
3,Cc1ccc(NC(=O)C2CCC(=O)N2C(=O)OCc2ccccc2)cc1 (stereo not shown),-23.5
4,O=C1CN(C(=O)/C=C/c2ccc(Cl)cc2)c2ccccc2N1,-75.2
5,COc1ccc(C2=NS(=O)(=O)N(C)C(C(=O)NC3CCCC3)=C2)cc1,2.43
6,CCn1nc(C)c(CN2CCc3c([nH]c4ccccc34)C2C(C)(C)C)c1C (stereo not shown),-3.17
7,CCc1ccccc1OCC(=O)N(CC)CC(=O)NCc1ccc(F)cc1,8
8,COc1ccc(C(c2nnnn2CCc2ccccc2)N2CCN(C3CCCC3)CC2)cc1.Cl (stereo not shown),-68
9,COc1cc(OC)c(OC)cc1CNC(=O)c1cc(=O)c2ccccc2o1,8.48
10,Cc1ccc(C2(C)NC(=O)N(CC(=O)N3CCN(S(=O)(=O)c4ccc(Cl)s4)CC3)C2=O)cc1 (stereo not shown),-58
11,CCc1nnc(NC(=O)c2c(-c3ccccc3)noc2C)s1,10.2
12,CCOC(=O)C1CCN(c2c(NCc3ccc(C(=O)N(C)Cc4ccccc4)cc3)c(=O)c2=O)CC1,-65.2
13,CC(C)(C)c1ccc(OCCCNCc2ccccc2)cc1.O=C(O)C(=O)O,-19.5
14,CC(C(=O)OCC(=O)Nc1ccc2c(c1)OCO2)N1C(=O)c2ccccc2C1=O (stereo not shown),-12.4
15,CCO[C@@H]1OC(C(=O)NCc2nc3ccccc3[nH]2)=C[C@H](c2ccc(C(F)(F)F)cc2)[C@H]1CCCO,-3.34
16,O=C(c1cccc(S(=O)(=O)N2CCCC2)c1)N1CCN(c2ccccc2F)CC1,-18.1
17,Clc1cccc(CN2CCCCCC2)c1,12.3
18,CC(C)(C)n1nnnc1CN(Cc1cccnc1)Cc1ccccc1Cl,-33
19,CN1CCN(C(=O)C23CCC(C)(C(=O)C2Br)C3(C)C)CC1 (stereo not shown),1.95
